In the library only some 22% were active in any assay of this set; here they are far more common.
Shiga toxin inh – Shiga toxin inhibition | Vero cells, Shiga toxin protein synthesis inhibition reporter | inhibition, % at 38.7 µM | 290,000 compounds, 9.2% hits; in the data active = inhibition mostly above about 28%, no sharp cut-off; inactive = mostly below about 43%; note: 0% is about no effect
LmPK inhibitor – blocks Leishmania mexicana pyruvate kinase activity; Q27686; purified LmPK, Kinase-Glo ATP luminescence, 1 h; Potency, µM (top dose mostly 57.5 µM), for inactives: top-dose activity change, negative = inhibition, hits mostly inhibitors; 290,000 compounds, 0.37% hits; AID 1721; note: potency is the fitted concentration of half-maximal effect; % is set by controls: 0 for no effect and ±100 for the full control effect
Target sequence (Q27686 whole entry, looked up): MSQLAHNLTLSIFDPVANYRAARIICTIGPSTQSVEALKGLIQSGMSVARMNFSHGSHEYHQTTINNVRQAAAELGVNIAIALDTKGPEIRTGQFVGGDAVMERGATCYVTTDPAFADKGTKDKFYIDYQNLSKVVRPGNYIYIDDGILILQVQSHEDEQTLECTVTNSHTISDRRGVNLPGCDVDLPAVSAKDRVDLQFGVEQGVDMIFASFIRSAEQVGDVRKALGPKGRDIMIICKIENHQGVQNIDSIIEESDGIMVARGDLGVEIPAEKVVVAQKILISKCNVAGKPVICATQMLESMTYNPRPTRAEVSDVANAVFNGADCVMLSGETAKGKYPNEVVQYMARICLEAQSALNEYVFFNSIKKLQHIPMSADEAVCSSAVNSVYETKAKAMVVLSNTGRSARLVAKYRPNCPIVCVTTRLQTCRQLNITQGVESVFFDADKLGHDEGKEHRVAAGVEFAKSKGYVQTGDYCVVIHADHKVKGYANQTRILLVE
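Purified LmPK (0.1 nM) with 0.5 mM PEP and 0.1 mM ADP in imidazole buffer pH 7.2 with MgCl2/KCl, 1 h at room temperature. ATP formed was read by luciferase luminescence and normalized to no-enzyme and uninhibited controls.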
Pf growth 96h – inhibits malaria parasite growth, 96 h; P. falciparum luciferase reporter growth, 96 h; Potency, µM (titrated, usually from 28.7 µM), for inactives: at the highest dose activity change, negative = inhibition, actives largely listed as inhibitors; 320,000 compounds, 6.9% hits; AID 504834; note: potency is the fitted concentration of half-maximal effect; % is set by controls: 0 for no effect and ±100 for the full control effect
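96 h incubation, 37 C, 5% CO2, of luciferase-reporter P. falciparum-infected RBCs (2% hematocrit, 0.05% parasitemia final) with test compounds; endpoint luminescence.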
Pf growth 48h – P. falciparum growth inhibition at 48 hours (one generation). Potency, µM (highest dose often 28.7 µM), for inactives: at the top dose activity change, negative = inhibition, hits mostly inhibitors. P. falciparum luciferase growth in erythrocytes, 48 h. 310,000 compounds, 5.9% hits; note: potency is the fitted concentration of half-maximal effect; % is set by controls: 0 for no effect and ±100 for the full control effect
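Luminescence readout; reporter = integrated firefly luciferase in P. falciparum. RBC culture at 2% hematocrit, 0.1% parasitemia final, 37 C/5% CO2; decreased signal taken as growth inhibition.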
CHX counter – affects cycloheximide protein synthesis inhibition readout, counter-screen | cell reporter, cycloheximide protein synthesis inhibition counterscreen | max response, % | 300,000 compounds, 12% hits | AID 2314; in the data active = max response mostly above about 13%, no sharp cut-off; inactive = mostly below about 14%; note: read at 38.3 µM for the half of the compounds with a filed dose; 0% is about no effect
* = called active by the depositor; [ ] = another dose, or the depositor's remark. Unless noted, calls come from the whole dose curve; as a rule, active = well fitted inhibition curve with a large enough effect; inconclusive = small, poorly fitted or top-dose-only effect, or another doubt; inactive = no such curve, though single readings can be large or run the other way.

Cc1nc(NC(=O)c2ccc(Br)o2)ccc1Br was read as Shiga toxin inh 63*, LmPK inhibitor -5%, Pf growth 96h 74%, Pf growth 48h 32% and CHX counter 36*.
For COC(C(=O)Nc1ccnn1C1CCN(Cc2ccccn2)CC1)c1ccccc1 (stereo not given) the results were Shiga toxin inh -29, LmPK inhibitor -7%, Pf growth 96h -1%, Pf growth 48h 0% and CHX counter 1.
For COc1ccccc1Nc1nc(N)nc(CSC(=S)N2CCC(C)CC2)n1 the results were Shiga toxin inh 31, LmPK inhibitor 4%, Pf growth 96h inconclusive, Pf growth 48h inconclusive and CHX counter 43*.
For COc1cc(-c2noc(CCCC(=O)NC3CCCCC3)n2)cc(OC)c1OC the results were Shiga toxin inh 17, LmPK inhibitor 1%, Pf growth 48h inconclusive and CHX counter -1.
For CCOC(=O)c1c(NC(=O)Cn2nc(C(F)(F)F)cc2C)sc(C)c1C the results were Shiga toxin inh -2, LmPK inhibitor 8%, Pf growth 96h -16%, Pf growth 48h -8% and CHX counter -2.
For CC(C)C[C@H](NC(=O)c1nc[nH]c1C(=O)N1CCc2ccccc2C1)C(=O)OC(C)(C)C the results were Shiga toxin inh -4, LmPK inhibitor 2%, Pf growth 96h -17%, Pf growth 48h inconclusive and CHX counter -5.
O=C(Nc1nc2ccccc2[nH]1)c1cccc(Cl)c1 was read as Shiga toxin inh 91*, LmPK inhibitor -7%, Pf growth 96h 154%, Pf growth 48h 48% and CHX counter 44*.
For CCOC(=O)C1=C(C)N=C2SC(C)C(=O)N2C1c1ccc(OCC)c(OCC)c1 (stereo not given) the results were Shiga toxin inh -7, LmPK inhibitor 4%, Pf growth 96h 39%, Pf growth 48h 12µM* and CHX counter 1.
For Cc1nc(-c2ccc(Cl)cc2)sc1C1(C)CC(c2ccc([N+](=O)[O-])cc2)=NO1 (stereo not given) the results were Shiga toxin inh 2, LmPK inhibitor 0%, Pf growth 96h 17%, Pf growth 48h 37% and CHX counter 6.
Screening c1ccc(OCCOc2ncnc3sccc23)cc1 returned Shiga toxin inh 69*, LmPK inhibitor -11%, Pf growth 96h 5%, Pf growth 48h 67% and CHX counter 38*.
For Cc1cc(C)cc(OCC(O)CN2CCC(CN3C(=O)c4cccc5cccc(c45)C3=O)CC2)c1 (stereo not given) the results were Shiga toxin inh 12, LmPK inhibitor -4%, Pf growth 96h 30%, Pf growth 48h 10% and CHX counter 4.
CCC(C)NC(=O)CC1Oc2ccc(Cl)cc2NC1=O (stereo not given) was read as Shiga toxin inh -8, LmPK inhibitor 2%, Pf growth 96h 10µM* and CHX counter -8.
O=C(Nc1ccccc1)c1ccccc1I was read as Shiga toxin inh 42* and CHX counter 31*.
For CC(C)CCOc1ccc(C(=O)NN2C(=O)NC3(CCCCC3)C2=O)cc1 the results were Pf growth 96h 12% and Pf growth 48h 3%.
For CSc1ccccc1C(=O)NC1CCSc2ccccc21 (stereo not given) the results were Shiga toxin inh 25, LmPK inhibitor 1%, Pf growth 96h -9%, Pf growth 48h -11% and CHX counter 9.
O=c1nc(Nc2ccccc2)oc2ccccc12 was read as Shiga toxin inh 53*, LmPK inhibitor inconclusive, Pf growth 96h 88%, Pf growth 48h 73% and CHX counter 38*.
Screening CC1CCN(c2cc(N3CCOCC3)c(F)cc2[N+](=O)[O-])CC1 returned Shiga toxin inh 49, LmPK inhibitor 0%, Pf growth 96h 184%, Pf growth 48h inconclusive and CHX counter -1.
Screening COc1ccc(C(=O)N2CCN(CCc3ccccc3)CC2)cc1[N+](=O)[O-] returned Shiga toxin inh -22, LmPK inhibitor -4%, Pf growth 96h 37%, Pf growth 48h -13% and CHX counter -1.
`O=C(Cc1cccs1)Nc1nc2ccccc2s1` gave Shiga toxin inh 111*, LmPK inhibitor -1%, Pf growth 96h 100%, Pf growth 48h 2% and CHX counter 30*.
Cc1ccc(S(=O)(=O)NC2c3cccc4cccc(c34)C2Sc2nncn2C)cc1 (stereo not given) was read as Shiga toxin inh 1, LmPK inhibitor 6%, Pf growth 96h inconclusive, Pf growth 48h inconclusive and CHX counter 6.
For O=C(Nc1ccccc1[N+](=O)[O-])c1cccnc1Cl the results were Shiga toxin inh -5, LmPK inhibitor -1%, Pf growth 96h 18%, Pf growth 48h 9% and CHX counter -1.
`CC1=C(C(=O)OCc2ccccc2)C(c2ccc(-c3ccccc3)cc2)NC(=O)N1CCCCCC(=O)O` (stereo not given) gave Shiga toxin inh 7, LmPK inhibitor 3%, Pf growth 96h inconclusive, Pf growth 48h -24% and CHX counter 3.
O=C(Nc1ccc2c(c1)OCCO2)C1CCN(C(=O)c2ccc(Cl)cc2)CC1 was read as Shiga toxin inh 48*, LmPK inhibitor 1%, Pf growth 96h -11%, Pf growth 48h 1% and CHX counter 30*.
For CC(C)CCN1NC2(CCCC(C)C2)NC1=S (stereo not given) the results were Shiga toxin inh 25, LmPK inhibitor -4%, Pf growth 96h 0%, Pf growth 48h inconclusive and CHX counter 8.
O=C(O)CCCCCN=Cc1c(O)c2ccccc2oc1=O was read as Shiga toxin inh 23, LmPK inhibitor -5%, Pf growth 96h 60%, Pf growth 48h 3% and CHX counter -4.
For Cc1ccc(CNc2nc(C)c(C(=O)N(C)C)s2)cc1 the results were Shiga toxin inh 65*, LmPK inhibitor 6%, Pf growth 96h 23%, Pf growth 48h -47% and CHX counter 28*.
`Cc1cc([N+](=O)[O-])ccc1N=Nc1c(N)[nH]n(-c2ccccc2)c1=O` gave Shiga toxin inh 13, LmPK inhibitor 0%, Pf growth 96h 51%, Pf growth 48h -11% and CHX counter 15.
Screening Cc1cccc(-n2ncc3c(NCc4cccs4)ncnc32)c1 returned Shiga toxin inh 114*, LmPK inhibitor 3%, Pf growth 96h 12%, Pf growth 48h 51% and CHX counter 23*.
For COc1ccc(CCNc2ncnc3c2[nH]c2cc(OC)c(OC)cc23)cc1OC the results were Shiga toxin inh -8, LmPK inhibitor 1%, Pf growth 96h 1.9µM*, Pf growth 48h inconclusive and CHX counter -1.
Screening O=C(COC(=O)c1cncc(Br)c1)NC1CCCCCC1 returned Shiga toxin inh -12, LmPK inhibitor 5%, Pf growth 96h 19%, Pf growth 48h 3.3µM* and CHX counter -1.
For Clc1c(-c2ccccc2)nnn1-c1ccccc1 the results were Shiga toxin inh 105*, LmPK inhibitor -23%, Pf growth 96h 281%, Pf growth 48h 266% and CHX counter 56*.
For CN(CC(=O)Nc1cccc(F)c1)CC(=O)Nc1cccc(S(N)(=O)=O)c1 the results were Shiga toxin inh -3, LmPK inhibitor 7%, Pf growth 96h -1%, Pf growth 48h -6% and CHX counter -3.
